# Screening data deposited in PubChem by National Center for Advancing Translational Sciences (NCATS).
# This is a sample that favours compounds with a hit; in the whole collection about 3.2% have one here.
# LmPK inhibitor – inhibitors of Leishmania mexicana pyruvate kinase; Q27686; purified LmPK, Kinase-Glo ATP luminescence, 1 h; Potency, µM (doses to about 57.5 µM), without a hit: top-dose activity change, negative = inhibition, actives largely listed as inhibitors; hit rate 0.37% among 290,000; AID 1721
# Target sequence (Q27686 whole entry, looked up): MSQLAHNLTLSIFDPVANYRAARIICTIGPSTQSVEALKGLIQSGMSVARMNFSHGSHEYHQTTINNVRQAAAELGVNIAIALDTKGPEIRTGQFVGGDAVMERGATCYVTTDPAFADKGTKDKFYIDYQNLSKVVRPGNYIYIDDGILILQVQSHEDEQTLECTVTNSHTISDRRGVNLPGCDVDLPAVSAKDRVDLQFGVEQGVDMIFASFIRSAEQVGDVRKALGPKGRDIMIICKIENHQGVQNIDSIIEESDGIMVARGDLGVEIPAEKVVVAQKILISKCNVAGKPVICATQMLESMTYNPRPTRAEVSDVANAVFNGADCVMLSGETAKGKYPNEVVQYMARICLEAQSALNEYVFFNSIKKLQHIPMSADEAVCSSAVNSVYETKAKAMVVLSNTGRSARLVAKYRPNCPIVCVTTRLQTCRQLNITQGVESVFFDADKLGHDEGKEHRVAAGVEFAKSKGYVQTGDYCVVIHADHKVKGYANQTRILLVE
#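 0.1 nM LmPK, 0.5 mM PEP, 0.1 mM ADP; 50 mM imidazole pH 7.2, 7 mM MgCl2, 50 mM KCl; 1 h RT. Kinase-Glo luminescence readout, normalized to no-enzyme (full inhibition) and uninhibited wells.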
# Sm TGR inh – blocks Schistosoma mansoni thioredoxin glutathione reductase | Q962Y6 | purified TGR, DTNB reduction, TNB absorbance 405 nm | Potency, µM (highest dose often 114 µM), without a hit: at the highest dose activity change, negative = inhibition, hits mostly inhibitors | hit rate 3% among 360,000 | AID 485364; note: nearly all actives have a fitted effect of over 60% in size
#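 TGR 20 nM + NADPH 100 uM (dispensed conc.), cpd preinc 15 min RT; start with NADPH (500 uM addition) then DTNB (15 mM addition). Kinetic TNB absorbance, 405 nm filter. Four-parameter Hill fit across titration.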
# RE007 growth inh – less growth of the S. pombe RE007 Vpr strain. S. pombe RE007 Vpr strain, BacTiter-Glo ATP luminescence, 24 h. Potency, µM (highest dose often 92.2 µM), without a hit: top-dose activity change, negative = less growth, most hits filed as inhibitors. hit rate 0.21% among 360,000. AID 651644; active = well fitted falling curve with a large enough effect; inconclusive = small, poorly fitted or top-dose-only effect; inactive = no such curve, though single readings can be large or run the other way; note: nearly all actives have a fitted effect of over 50% in size
#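 Fission yeast strain RE007, carrying one chromosomally integrated HIV-1 vpr copy, was seeded at OD 0.01 in PMG+AL medium with 23 nL pinned compound. After 24 h at 30 °C and 99% humidity, viability was read by BacTiter-Glo luminescence.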
# Tb PYK inh – inhibitors of Trypanosoma brucei pyruvate kinase | Q57TT1 | TbPYK enzyme, Kinase-Glo Plus ATP luminescence, 45 min | Potency, µM (series often up to 76.8 µM), inactives show at the top dose activity, negative = inhibition, most hits filed as inhibitors | hit rate 0.12% among 410,000; note: nearly all actives have a fitted effect of over 50% in size
#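 Luminescent Kinase-Glo Plus end-point after 45 min room-temperature reaction of T. brucei pyruvate kinase started with 130 uM ADP (final). Buffer TEA 50 mM pH 7.2 with KCl, MgCl2, BSA, Tween-20; titration-based qHTS with fitted concentration-effect curves.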
# AMA1 RON2 block – AMA1-RON2 (P. falciparum) interaction inhibition; Potency, µM (doses to about 58.2 µM), without a hit: top-dose activity change, negative = inhibition, actives largely listed as inhibitors; AlphaScreen AMA1-biotinylated RON2 peptide binding; hit rate 0.2% among 360,000;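 note: 0% = vehicle wells and -100% = peptide control; nearly all actives have a fitted effect of over 45% in size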
#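 AMA1 (3D7) with his tag at 25 nM final met compounds first, then biotinylated RON2 peptide at 25 nM; detection used donor plus acceptor beads, 10 µg/mL apiece, read by AlphaScreen after 30 min at room temperature.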
# Active calls of the source: *; ? = inconclusive; / = no result shown; [ ] = dose if it differs, or a comment. Unless noted, calls come from the whole dose curve; as a rule, active = well fitted curve in the direction sought with a large enough effect; inconclusive = small, poorly fitted or top-dose-only effect, or another doubt; inactive = no such curve, though single readings can be large; an effect the other way counts as inactive or inconclusive. Unless noted, % is set by controls: 0 for no effect and ±100 for the full control effect; potency is the fitted concentration of half-maximal effect.
SMILES,LmPK inhibitor,Sm TGR inh,RE007 growth inh,Tb PYK inh,AMA1 RON2 block
COc1ccc2nc(NC(=O)Nc3ccccc3OC)sc2c1,1%,2%,-5%,-2%,-2%
COc1ccc(-c2nc(S(=O)(=O)c3ccccc3)c(N3CCC(C)CC3)o2)cc1,/,3%,/,2%,/
COC(=O)C(=Cc1ccccc1[N+](=O)[O-])C(=O)OC,-3%,7.1µM*,-2%,2%,5%
COc1cccc(-c2cccc(NC(=O)C3CCN(Cc4ccc(C)o4)CC3)c2)c1,-7%,50µM*,-2%,-9%,-14%
CC(=O)N1c2ccccc2NC2=C(C(=O)CCC2)C1c1ccco1 (stereo not drawn),2%,35µM*,9%,-1%,6%
CCOc1ccccc1-n1c(SCC(=O)NC)nnc1-c1ccco1,1%,?,1%,-7%,-5%
Cc1ccc(NC(=O)CCc2nc(-c3ccccc3F)no2)c(C)c1,/,1%,/,-5%,/
COc1ccccc1CN(CC(=O)NCc1ccco1)C(=O)CNS(=O)(=O)c1ccccc1,0%,50µM*,16%,-13%,2%
COc1ccc(CC(=O)OCCN(C)C)cc1,8%,1%,-10%,4%,20%
COc1ccccc1N1CCN(C(=O)C2CCN(S(=O)(=O)c3cn(C)cn3)CC2)CC1,/,0%,/,-2%,/
COc1cc2cc(C(c3nnnn3C3CCCC3)N3CCCCCC3)c(=O)[nH]c2cc1OC (stereo not drawn),3%,35µM*,-4%,-7%,-9%
COC(=O)c1cc(C(=O)OCC(=O)c2ccc3c(c2)NC(=O)CO3)cc([N+](=O)[O-])c1,/,40µM*,-11%,-6%,-18%
O=C(O)c1ccc(N/N=C/c2ccncc2)cc1,-5%,4%,-16%,-7%,-6%
O=C(O)CCNC(=O)/C(=C/c1ccco1)NC(=O)c1ccco1,13%,-24%,-3%,-1%,57%
CCOc1ccccc1NC(=O)C1C2C=CC(O2)C1C(=O)O (stereo not drawn),-1%,20µM*,-15%,-10%,-7%
CCN(CC)CCn1c2ccccc2c2nc3ccccc3nc21,-1%,50µM*,0%,6%,-4%
COc1ccc(Br)cc1C1CC(=O)N2CN(C)CSC2=C1C#N (stereo not drawn),-9%,?,-12%,?,6%
O=C(NCc1ccco1)c1ccc2c(c1)N(Cc1ccccc1F)C(=O)c1ccccc1S2=O (stereo not drawn),/,-2%,/,-7%,/
CCOC(=O)C1CCN(C(=O)c2ccc(OC3CCN(C(=O)COC)CC3)cc2)CC1,-1%,-21%,4%,1%,20%
CNC(=O)CSc1nnc(-c2ccco2)n1-c1ccccc1OC,7%,79µM*,-12%,-5%,-7%
Cc1ccc2ccc3cc(C(=O)N4CCN(c5ccccc5)CC4)nc3c2[nH]1,/,10%,/,2%,/
Cc1ccc(-n2c(=O)c3c4c(sc3n(CC(=O)Nc3ccccc3C)c2=O)CCCCC4)cc1C,/,-2%,/,-10%,/
O=C1OC2(c3ccccc31)c1cc(I)c(O)c(I)c1Oc1c2cc(I)c(O)c1I,/,0.89µM*,/,?,/
CCN(CC)C(=O)[C@@H]1C=C2c3cccc4[nH]cc(c34)C[C@H]2N(C)C1,/,/,/,-7%,/
Cc1cc(-c2ccc(C)c(S(=O)(=O)N(C)c3ccc(C)c(C)c3)c2)on1,/,6%,/,2%,/
SMILES,LmPK inhibitor,Sm TGR inh,RE007 growth inh,Tb PYK inh,AMA1 RON2 block
COc1ccc(-c2nc3c(c4c2C[C@H](c2ccccc2)OC4)CN(S(=O)(=O)c2ccc4c(c2)OCCN4C)CC3)c(C)c1,-2%[11.5 µM],/,/,/,/
Cc1cc(C)c(S(=O)(=O)NCC(c2ccco2)S(=O)(=O)c2ccccc2)c(C)c1 (stereo not drawn),/,18µM*,/,1%,/
O=C(NC(=S)Nc1cccnc1)c1ccccc1,-2%,22µM*,10%,-1%,-2%
O=C(NCC(c1cccs1)S(=O)(=O)c1cccs1)c1ccccc1 (stereo not drawn),/,?,/,8%,/
COc1ccc(S(=O)(=O)CCC(=O)NCCc2ccc(S(N)(=O)=O)cc2)cc1,-6%,40µM*,-3%,-10%,0%
C=CCn1c(O)c(CN2CCCCC2)c(C)c(C#N)c1=O,-10%,13µM*,1%,-12%,-15%
Cc1[nH]c2ccccc2c1/C=N/Nc1ccc(F)cc1F,-2%,50µM*,/,/,/
O=C(COC(=O)c1ccc(S(=O)(=O)N2CCCC2)cc1)NCc1ccco1,2%,40µM*,-8%,1%,18%
O=C(O)C1=C[C@H](c2cccs2)C[C@H](OCc2ccc(CO)cc2)O1,0%,35µM*,-3%,-5%,0%
O=c1c(Br)ccc(Br)cc1Br,/,/,2.2µM*,-16%,-2%
Cc1cccc(CSCc2ccc(C(=O)O)o2)c1,8%,50µM*,0%,2%,-10%
CCOC(=O)CN1C(=O)S/C(=C/c2ccc(N3CCCCC3)o2)C1=O,-5%,-9%,-5%,-14%,-12%
Cc1cccc(N2CCN(C(=O)c3cccn4c(=O)c5cc(Cl)ccc5nc34)CC2C)c1 (stereo not drawn),/,-12%,/,-2%,/
CCOc1ccccc1-n1nnc(-c2nc(-c3ccccc3)no2)c1N,/,3%,/,6%,/
COc1ccc(N(C(=O)c2cccc(C)c2)S(=O)(=O)c2ccc3c(c2)n(C)c(=O)n3C)cc1,/,4%,/,-9%,/
O=C(Nc1ccc(F)cc1F)c1cc2nc(-c3ccco3)cc(C(F)(F)Cl)n2n1,/,50µM*,/,-1%,/
O=Cc1ccccc1-n1cccn1,5%,-11%,6%,2%,-3%
CCOC(=O)N1CCc2c(sc(NCc3cccs3)c2C(=O)Nc2cc(Cl)ccc2OC)C1,/,-34%,/,?,/
Cc1c(C(=O)OCCOC(C)C)[nH]c2c1C(=O)CC(c1ccco1)C2 (stereo not drawn),4%,?,-8%,-6%,-5%
